Results from PubChem BioAssay AID1159580 (chemical genetic matrix, 2015).
Among all 5,500 compounds or so, about 2,000 (36%) were called active. About 18% were inconclusive and are not listed. No stated cut-off is given here; in the data, active means normalized growth mostly below about 0.91 (no sharp cut-off); inconclusive means no clear call, values can overlap the other calls; inactive means mostly above about 0.92. The list shows a part of the results.

Experiment: chemical genetic growth profiling, strain panel (AID 1159580);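 further: tested at 20 µM; growth read once vehicle control cultures reached saturation at 30 °C; 1 = growth at the plate median or of vehicle wells; lower values mean less growth of the strain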
Settings: growth OD

Measured: normalized growth

CCCCCCOc1ccccc1C(N)=O
inactive: S. cerevisiae deletion strains, locus YKR026C, strain gcn3, active compounds read low 0.948 | S. cerevisiae deletion strains, locus YKR091W, strain srl3, active compounds read low 0.953 | S. cerevisiae deletion strains, locus YLL041C, strain sdh2, active compounds read low 0.94 | S. cerevisiae deletion strains, locus YLR039C, strain RIC1, active compounds read low 1.04 | S. cerevisiae deletion strains, locus YLR262C, strain YPT6 (second series), active compounds read low 1.11 | S. cerevisiae deletion strains, locus YLR262C, strain YPT6, active compounds read low 0.921 | S. cerevisiae deletion strains, locus YLR357W, strain rsc2, active compounds read low 1.07 | S. cerevisiae deletion strains, locus YLR370C, strain arc18, active compounds read low 0.932 | S. cerevisiae deletion strains, locus YLR384C, strain iki3, active compounds read low 0.959 | S. cerevisiae deletion strains, locus YMR129W, active compounds read low 0.945 | S. cerevisiae deletion strains, locus YMR231W, strain pep5, active compounds read low 0.979 | S. cerevisiae deletion strains, locus YNL183C, strain NPR1, active compounds read low 0.869 | S. cerevisiae deletion strains, locus YNL322C, strain KRE1 (second series), active compounds read low 0.978 | S. cerevisiae deletion strains, locus YNR049C, strain mso1, active compounds read low 0.942 | S. cerevisiae deletion strains, locus YOL012C, strain htz1 0.5 | S. cerevisiae deletion strains, locus YOR001W, strain rrp6, active compounds read low 0.904 | S. cerevisiae deletion strains, locus YOR080W, strain dia2, active compounds read low 0.951 | S. cerevisiae deletion strains, locus YOR231W, strain MKK1, active compounds read low 0.877 | S. cerevisiae deletion strains, locus YOR265W, strain rbl2, active compounds read low 0.929 | S. cerevisiae deletion strains, locus YOR290C, strain snf2, active compounds read low 0.87 | S. cerevisiae deletion strains, locus YPL106C, strain sse1, active compounds read low 1.01 | S. cerevisiae deletion strains, locus YPL240C, strain hsp82, active compounds read low 0.945 | S. cerevisiae deletion strains, locus YPL256C, strain CLN2, active compounds read low 0.864
active: S. cerevisiae deletion strains, locus YJR043C, strain POL32, active compounds read low 0.529 | S. cerevisiae deletion strains, locus YJR066W, strain TOR1, active compounds read low 0.815 | S. cerevisiae deletion strains, locus YKL009W, strain mrt4, active compounds read low 0.768 | S. cerevisiae deletion strains, locus YKL068W, active compounds read low 0.851 | S. cerevisiae deletion strains, locus YKL085W, strain MDH1 (second series), active compounds read low 0.826 | S. cerevisiae deletion strains, locus YKL085W, strain MDH1, active compounds read low 0.826 | S. cerevisiae deletion strains, locus YKL160W, strain elf1, active compounds read low 0.883 | S. cerevisiae deletion strains, locus YKL190W, strain CNB1, active compounds read low 0.281 | S. cerevisiae deletion strains, locus YKR001C, strain vps1, active compounds read low 0.678 | S. cerevisiae deletion strains, locus YLL001W, strain dnm1, active compounds read low 0.887 | S. cerevisiae deletion strains, locus YLL026W, active compounds read low 0.877 | S. cerevisiae deletion strains, locus YLR027C, strain aat2, active compounds read low 0.898 | S. cerevisiae deletion strains, locus YLR058C, strain SHM2, active compounds read low 0.641 | S. cerevisiae deletion strains, locus YLR102C, strain apc9, active compounds read low 0.667 | S. cerevisiae deletion strains, locus YLR113W, strain HOG1, active compounds read low 0.85 | S. cerevisiae deletion strains, locus YLR221C, strain rsa3, active compounds read low 0.845 | S. cerevisiae deletion strains, locus YLR258W, strain gsy2, active compounds read low 0.862 | S. cerevisiae deletion strains, locus YLR268W, strain sec22, active compounds read low 0.308 | S. cerevisiae deletion strains, locus YLR320W, strain mms22, active compounds read low 0.59 | S. cerevisiae deletion strains, locus YLR330W, strain CHS5, active compounds read low 0.355 | S. cerevisiae deletion strains, locus YLR342W, strain FKS1 (second series), active compounds read low 0.366 | S. cerevisiae deletion strains, locus YLR342W, strain FKS1, active compounds read low 0.859 | S. cerevisiae deletion strains, locus YLR371W, strain rom2, active compounds read low 0.566 | S. cerevisiae deletion strains, locus YLR418C, strain cdc73, active compounds read low 0.207 | S. cerevisiae deletion strains, locus YML016C, strain PPZ1, active compounds read low 0.822 | S. cerevisiae deletion strains, locus YML032C, strain rad52, active compounds read low 0.526 | S. cerevisiae deletion strains, locus YML120C, strain ndi1, active compounds read low 0.857 | S. cerevisiae deletion strains, locus YML124C, strain tub3, active compounds read low 0.725 | S. cerevisiae deletion strains, locus YMR058W, strain fet3, active compounds read low 0.807 | S. cerevisiae deletion strains, locus YMR078C, strain ctf18, active compounds read low 0.361 | S. cerevisiae deletion strains, locus YMR125W, strain sto1, active compounds read low 0.785 | S. cerevisiae deletion strains, locus YMR205C, strain PFK2, active compounds read low 0.835 | S. cerevisiae deletion strains, locus YMR223W, strain ubp8, active compounds read low 0.55 | S. cerevisiae deletion strains, locus YMR307W, strain GAS1, active compounds read low 0.457 | S. cerevisiae deletion strains, locus YNL067W, strain RPL9B, active compounds read low 0.599 | S. cerevisiae deletion strains, locus YNL071W, strain lat1, active compounds read low 0.57 | S. cerevisiae deletion strains, locus YNL153C, strain GIM3, active compounds read low 0.502 | S. cerevisiae deletion strains, locus YNL209W, strain ssb2, active compounds read low 0.902 | S. cerevisiae deletion strains, locus YNL233W, strain BNI4, active compounds read low 0.326 | S. cerevisiae deletion strains, locus YNL248C, strain rpa49, active compounds read low 0.865 | S. cerevisiae deletion strains, locus YNL250W, strain rad50, active compounds read low 0.871 | S. cerevisiae deletion strains, locus YNL271C, strain bni1, active compounds read low 0.696 | S. cerevisiae deletion strains, locus YNL298W, strain CLA4, active compounds read low 0.778 | S. cerevisiae deletion strains, locus YNL307C, strain MCK1, active compounds read low 0.0873 | S. cerevisiae deletion strains, locus YNL322C, strain KRE1, active compounds read low 0.705 | S. cerevisiae deletion strains, locus YNR052C, strain pop2, active compounds read low 0.797 | S. cerevisiae deletion strains, locus YOL006C, strain TOP1, active compounds read low 0.135 | S. cerevisiae deletion strains, locus YOL147C, strain pex11, active compounds read low 0.243 | S. cerevisiae deletion strains, locus YOR061W, strain CKA2, active compounds read low 0.794 | S. cerevisiae deletion strains, locus YOR069W, strain VPS5, active compounds read low 0.798 | S. cerevisiae deletion strains, locus YOR070C, strain gyp1, active compounds read low 0.891 | S. cerevisiae deletion strains, locus YOR083W, strain WHI5, active compounds read low 0.855 | S. cerevisiae deletion strains, locus YOR106W, strain vam3, active compounds read low 0.861 | S. cerevisiae deletion strains, locus YOR136W, strain idh2, active compounds read low 0.719 | S. cerevisiae deletion strains, locus YOR144C, strain elg1, active compounds read low 0.485 | S. cerevisiae deletion strains, locus YOR184W, strain ser1, active compounds read low 0.187 | S. cerevisiae deletion strains, locus YOR270C, strain vph1, active compounds read low 0.446 | S. cerevisiae deletion strains, locus YOR316C, strain cot1, active compounds read low 0.567 | S. cerevisiae deletion strains, locus YPL051W, strain arl3, active compounds read low 0.878 | S. cerevisiae deletion strains, locus YPL078C, strain atp4, active compounds read low 0.729 | S. cerevisiae deletion strains, locus YPR119W, strain clb2, active compounds read low 0.625 | S. cerevisiae deletion strains, locus YPR141C, strain kar3, active compounds read low 0.825 | S. cerevisiae deletion strains, locus YPR163C, strain tif3, active compounds read low 0.142 | S. cerevisiae deletion strains, locus YPR167C, strain met16, active compounds read low 0.627 | S. cerevisiae deletion strains, strain wtn01, active compounds read low 0.444 | S. cerevisiae strains, strain wild type, active compounds read low 0.559
